The record followed here is the supplement of paper PMC8291772.

± gives the standard error. In all, about 1,300 sequences were measured (“fluorescence a.u.”: median about 38, highest 2% from about 280 on). The sample as a whole holds a higher share of the highest values than the screen did.

Sequence of terminal deoxynucleotidyl transferase (calf thymus) (P06526 whole entry): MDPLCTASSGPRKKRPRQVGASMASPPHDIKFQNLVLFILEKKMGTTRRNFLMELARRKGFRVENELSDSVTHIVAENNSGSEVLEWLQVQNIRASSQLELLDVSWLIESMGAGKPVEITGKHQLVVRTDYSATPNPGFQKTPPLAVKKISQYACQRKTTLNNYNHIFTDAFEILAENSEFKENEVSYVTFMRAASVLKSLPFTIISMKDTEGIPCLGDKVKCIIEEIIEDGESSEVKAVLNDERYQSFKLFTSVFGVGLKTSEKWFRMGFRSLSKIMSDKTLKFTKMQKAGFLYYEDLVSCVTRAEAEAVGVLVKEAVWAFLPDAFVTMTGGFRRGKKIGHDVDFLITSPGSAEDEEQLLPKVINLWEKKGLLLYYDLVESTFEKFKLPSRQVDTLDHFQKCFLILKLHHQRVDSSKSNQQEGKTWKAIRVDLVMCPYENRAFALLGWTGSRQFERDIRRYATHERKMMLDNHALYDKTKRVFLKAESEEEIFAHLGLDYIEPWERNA

In the assay the target is terminal deoxynucleotidyl transferase (calf thymus) (UniProt P06526). Put plainly: TdT poly-dT extension signal (Cy3 hybridisation fluorescence, uncapped minus capped) (fluorescence a.u.); higher = more efficient initiation of TdT extension. Conditions: initiator chemistry: L-DNA (mirror-image), free 5'-OH (3'-tethered via HEG linker). Here is the method:
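All mono- to pentamer D-DNA or L-DNA initiators were made by forward (3'->5') photolithographic in situ synthesis on glass on a hexaethylene glycol linker, leaving a free 5'-OH. Each was made in uncapped and DMTr-dT-capped versions, about 11 replicates each. Arrays were extended with calf thymus TdT (0.2 U/uL), 100 uM dTTP and 0.25 mM CoCl2 for 120 min at 37 C, hybridised with an rA18-Cy3 probe and scanned at 532 nm. The value is the mean uncapped minus the mean capped signal. IDs read 5'->3'. L-DNA is mirror-image; D-DNA 5'-OH initiators were below LOD (no extension).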
For the sequence GAGTT, the “TdT poly-dT extension signal” value was determined as 40.6 ± 5.8.

Consider TGTCA, for which the “TdT poly-dT extension signal” value was 114 ± 7.2.

As to CTATC, the “TdT poly-dT extension signal” value was determined as 168 ± 13.

Turning to TTTG, the “TdT poly-dT extension signal” value worked out at 264 ± 15.

With CTCCT, the “TdT poly-dT extension signal” value worked out at 111 ± 9.1.

As to CTTTG, the “TdT poly-dT extension signal” value is 141 ± 13.

On to AACTT, for which the “TdT poly-dT extension signal” value came to 58.3 ± 8.9.

For the sequence TACGA, the “TdT poly-dT extension signal” value was 194 ± 14.

Consider ATCAC, for which the “TdT poly-dT extension signal” value worked out at 188 ± 16.

As for TAAAT, the “TdT poly-dT extension signal” value was 192 ± 18.

In the case of AGTGA, the “TdT poly-dT extension signal” value worked out at 57.2 ± 5.7.

As to TTTTC, the “TdT poly-dT extension signal” value was determined as 242 ± 27.

ATGAA: the “TdT poly-dT extension signal” value came out at 175 ± 12.

For TTTGC, the “TdT poly-dT extension signal” value was determined as 271 ± 19.

For the sequence TTGGA, the “TdT poly-dT extension signal” value came out at 284 ± 17.

As for CGAGC, the “TdT poly-dT extension signal” value was 65 ± 6.4.

For ATAAG, the “TdT poly-dT extension signal” value amounted to 229 ± 14.

On to CTTGC, for which the “TdT poly-dT extension signal” value is 107 ± 7.2.

With GGGTG, the “TdT poly-dT extension signal” value was found to be 69.1 ± 4.3.

Take GTGGG: the “TdT poly-dT extension signal” value came out at 172 ± 9.4.

Regarding AAAGC, the “TdT poly-dT extension signal” value came to 67 ± 7.7.

For TTCGA, the “TdT poly-dT extension signal” value is 367 ± 21.

TTTAT: the “TdT poly-dT extension signal” value was determined as 331 ± 24.

Take TTACC: the “TdT poly-dT extension signal” value was found to be 393 ± 30.

Take CTTAT: the “TdT poly-dT extension signal” value was found to be 106 ± 7.6.

Consider TTCGC, for which the “TdT poly-dT extension signal” value was 323 ± 18.

As to GTAG, the “TdT poly-dT extension signal” value turned out to be 159 ± 11.

GGGCG: the “TdT poly-dT extension signal” value was 83.8 ± 6.6.

With GTACC, the “TdT poly-dT extension signal” value is 143 ± 13.

For TTAA, the “TdT poly-dT extension signal” value was found to be 347 ± 25.

Regarding CTCGA, the “TdT poly-dT extension signal” value worked out at 135 ± 12.

TTAAG: the “TdT poly-dT extension signal” value amounted to 495 ± 38.

On to GCGGC, for which the “TdT poly-dT extension signal” value worked out at 73.3 ± 6.8.

Turning to TTGAG, the “TdT poly-dT extension signal” value was found to be 317 ± 33.

Turning to GTCGG, the “TdT poly-dT extension signal” value is 178 ± 14.

Turning to AATG, the “TdT poly-dT extension signal” value came out at 74.3 ± 5.6.

On to AACGG, for which the “TdT poly-dT extension signal” value was determined as 77.3 ± 5.7.

In the case of TTTA, the “TdT poly-dT extension signal” value was 271 ± 29.

CTTTA: the “TdT poly-dT extension signal” value was found to be 106 ± 9.8.

For the sequence TTTAA, the “TdT poly-dT extension signal” value was 392 ± 18.

Turning to TTCGG, the “TdT poly-dT extension signal” value turned out to be 347 ± 20.

Regarding ACTCA, the “TdT poly-dT extension signal” value came to 79.4 ± 8.6.

Regarding CTGGT, the “TdT poly-dT extension signal” value came out at 116 ± 6.9.

On to GTGAG, for which the “TdT poly-dT extension signal” value turned out to be 160 ± 13.

As to ATATA, the “TdT poly-dT extension signal” value stood at 192 ± 12.

Turning to GTTGT, the “TdT poly-dT extension signal” value came to 139 ± 8.7.

For the sequence CTCAT, the “TdT poly-dT extension signal” value is 130 ± 12.

Turning to TTCGT, the “TdT poly-dT extension signal” value was determined as 330 ± 27.

With TGTA, the “TdT poly-dT extension signal” value was 126 ± 10.

Consider CTCCG, for which the “TdT poly-dT extension signal” value stood at 127 ± 11.

Regarding CGTTT, the “TdT poly-dT extension signal” value is 51.4 ± 5.

Take CTACT: the “TdT poly-dT extension signal” value came to 152 ± 15.

As to ACCAT, the “TdT poly-dT extension signal” value is 97.4 ± 8.9.

Turning to TTACA, the “TdT poly-dT extension signal” value came out at 344 ± 20.

In the case of GTAAC, the “TdT poly-dT extension signal” value amounted to 191 ± 15.

As to CAGAG, the “TdT poly-dT extension signal” value stood at 71.3 ± 6.3.

Regarding TTTTT, the “TdT poly-dT extension signal” value was determined as 282 ± 18.

Turning to GTTGG, the “TdT poly-dT extension signal” value is 144 ± 11.

With TCCCG, the “TdT poly-dT extension signal” value was determined as 199 ± 19.

As to CTCG, the “TdT poly-dT extension signal” value turned out to be 124 ± 17.

Turning to TCTCC, the “TdT poly-dT extension signal” value came to 117 ± 8.4.

For the sequence TTTT, the “TdT poly-dT extension signal” value was determined as 223 ± 25.

In the case of ATACA, the “TdT poly-dT extension signal” value worked out at 204 ± 18.

For the sequence GTCA, the “TdT poly-dT extension signal” value was 95.9 ± 6.2.

On to TTTCA, for which the “TdT poly-dT extension signal” value turned out to be 281 ± 27.

Regarding AATA, the “TdT poly-dT extension signal” value came to 106 ± 9.7.

Turning to GTCTT, the “TdT poly-dT extension signal” value worked out at 128 ± 8.

TGCGC: the “TdT poly-dT extension signal” value is 154 ± 12.

For GTATT, the “TdT poly-dT extension signal” value was found to be 158 ± 10.

On to ATCAT, for which the “TdT poly-dT extension signal” value amounted to 172 ± 14.

On to ACCG, for which the “TdT poly-dT extension signal” value was determined as 78.2 ± 8.
